Source: PubChem BioAssay (National Center for Advancing Translational Sciences (NCATS))
HT1080-NT tox: kills 2HG-producing HT-1080-NT fibrosarcoma cells | HT-1080-NT fibrosarcoma viability, CellTiter-Glo ATP luminescence, 48 h | Potency, µM (doses to about 46.1 µM), without a hit: top-dose activity, negative = less viability, most hits filed as cytotoxic | 1.6% of 360,000 active | AID 686970;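 also: NT is the 2HG producing partner of a matched IDH1 knockdown line; potency is read from the fitted curve at half-maximal effect; 0% = DMSO-treated cells and -100% = media-only wells without cells; nearly all actives have a fitted effect of over 55% in size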
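Read-out is CellTiter-Glo luminescence after 10 minutes at room temperature, following 48 hours' compound treatment of HT-1080-NT cells (750 cells/well, RPMI, 5% FBS, 37 degrees C).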
IL1B secr inh: inflammasome signaling inhibition, IL-1 beta readout; THP-1 LPS/ATP IL-1B secretion, AlphaLISA, 16 h; active compounds read low; activity change, % at 57.5 µM; 4.7% of 360,000 active; AID 743279; in the data active = activity change below about -50%; inconclusive = mostly about -30% to -49%
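THP-1 cells pretreated 1 hr with compounds (up to 57.5 uM final), then stimulated with LPS (250 ng/mL final) plus ATP (1.25 mM final); secreted IL-1B measured by AlphaLISA after 16 hr, decreased signal indicating inhibition.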
HT1080 IDH1KD tx: kills HT-1080 cells with IDH1 knockdown; HT-1080 IDH1 knockdown viability, ATP luminescence, 48 h; Potency, µM (top dose mostly 46.1 µM), for the others: at the top dose activity, negative = toxicity, hits mostly cytotoxic; AID 686971; 2% of 360,000 active;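 also: potency is read from the fitted curve at half-maximal effect; 0% = DMSO wells and -100% = cell-free medium wells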
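In this qHTS, HT-1080 cells depleted of IDH1 are exposed for 48 h at 37 °C to compound titrations. Toxicity is scored from CellTiter-Glo luminescence, with DMSO as full viability and medium alone as none.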
TDP1 cell CPT: DT40-hTDP1 cell growth loss with CPT; AID 686979; Potency, µM (titrated, usually from 46.2 µM), for the others: at the top dose activity change, negative = growth inhibition, hits mostly inhibitors; chicken DT40 Tdp1-/-;hTDP1 cells + 20 nM CPT, ATP luminescence, 48 h; 12% of 420,000 active; also: potency is read from the fitted curve at half-maximal effect; nearly all actives have a fitted effect of over 55% in size
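Chicken DT40 Tdp1-/- cells stably complemented with human TDP1 were seeded at 400 cells/well in medium containing 20 nM camptothecin, exposed to pin-transferred compounds, and grown at 37 °C for at least 48 hr. Viability was read as ATP luminescence.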
uPA generation: blocks generation of uPA at the cell surface; cell surface uPA generation assay, qHTS; Potency, µM (doses to about 38.3 µM), for the others: at the highest dose activity change, negative = inhibition, usual class: inhibitors; 0.31% of 330,000 active; AID 540303; active = well fitted inhibition curve with a large enough effect; inconclusive = small, poorly fitted or top-dose-only effect; inactive = no such curve, though single readings can be large or run the other way; tested in mouse RAW 264.7 cells; also: potency is read from the fitted curve at half-maximal effect; nearly all actives have a fitted effect of over 55% in size
DT40 TDP1 no CPT: qHTS for Inhibitors of human tyrosyl-DNA phosphodiesterase 1 (TDP1): qHTS in cells in absence of CPT. Potency, µM (top dose mostly 46.2 µM), for inactives: top-dose activity change, negative = growth inhibition, usual class: inhibitors. DT40 Tdp1-/- hTDP1 cells, no CPT, ATP luminescence, 48 h. 15% of 420,000 active. AID 686978, 2013; also: potency is read from the fitted curve at half-maximal effect; nearly all actives have a fitted effect of over 55% in size
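Growth kinetics read by CellTiter-Glo luminescence after ≥48 hr at 37 °C. Cells: DT40 Tdp1-/- stably carrying human TDP1, 400 per well, compound exposure in the absence of CPT (DMSO vehicle).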
The depositor's hits bear a star; ? = inconclusive; / = no result given; ! = not confirmed by another sample; [ ] = dose if it differs, or a comment. The list is not random: actives were taken first. Their share in the collection is about 19%. Unless noted, calls follow the shape of the dose curve; as a rule, active = well fitted curve in the direction sought with a large enough effect; inconclusive = small, poorly fitted or top-dose-only effect, or another doubt; inactive = no such curve, though single readings can be large; an effect the other way counts as inactive or inconclusive. Unless noted, % is scaled to controls: 0 for no effect and ±100 for the full control effect.

SMILES	HT1080-NT tox	IL1B secr inh	HT1080 IDH1KD tx	TDP1 cell CPT	uPA generation	DT40 TDP1 no CPT
CCOC(=O)c1cnn(-c2ccc(C(=O)Nc3cccc(C(C)=O)c3)cc2)c1N	/	/	/	2.06µM*	/	?
Cc1ccc(NC(=O)/C=C\C(=O)N(c2ccc(C(C)C)cc2)C(C(=O)NCc2ccco2)c2ccc(F)cc2)cc1 (configuration not stated)	/	/	/	14.6µM*	/	18.4µM*
COc1cccc(N2CCN(C(=O)CCCn3c(=O)[nH]c4ccc(Br)cc4c3=O)CC2)c1	/	/	/	20.6µM*	/	6.51µM*
C[C@@H]1CN([C@@H](C)CO)S(=O)(=O)c2ccc(Br)cc2O[C@H]1CN(C)C(=O)c1cccc(F)c1	9.0%	-15.0	7.7%	-5.9%	/	?
CN1C(=O)C(C)(C)c2cc(S(=O)(=O)N3CCN(c4ccccc4F)CC3)ccc21	8.4%	15.4	0.8%	?	-74.2%	23.1µM*
COc1cccc(NC(=O)c2ccc(CN3CCOCC3)cc2)c1	-0.7%	9.1	1.7%	-17.0%	-10.2%	?
COc1cccc(CNC(=O)CN2C(=O)CCn3nc(-c4cn(C)c5ccccc45)cc32)c1OC	/	/	/	-1.3%	/	4.2%
C[C@@H]1CCCCO[C@@H](CN(C)S(=O)(=O)c2ccccc2)[C@@H](C)CN([C@H](C)CO)C(=O)c2cc(NS(=O)(=O)c3ccc(F)cc3)ccc2O1	-16.3%	-24.5	-23.7%	?	/	20.6µM*
C=CCn1c(SCC#N)nc2cc(Cl)ccc2c1=O	/	/	/	?	/	12.6µM*
COc1cc(O)c2c(c1)OC(c1ccc(O)cc1)CC2=O (configuration not stated)	29.6%	-15.0	22.8%	?	6.2%	16.4µM*
Cc1ccc([C@H]2C[C@@H](n3cc(COC(=O)c4ccccc4)nn3)[C@H](O)CN2CC2CCCCC2)cc1	0.6%	14.0	1.5%	?	/	?
COC(=O)c1ccccc1S(=O)(=O)N1CCC(c2nc3ccccc3o2)CC1	20.5%	-13.6	4.0%	-20.1%	2.9%	?
CCCCCCN1C[C@@H](O)[C@H](n2cc(COC(=O)c3ccccc3)nn2)C[C@@H]1c1ccc(C)cc1	2.9%	17.9	1.8%	20.6µM*	/	20.6µM*
CCOC(=O)c1sc(SCC(=O)Nc2ccc(N(C)C)cc2)nc1N	-0.9%	-66.6*	?	-6.3%	?	-22.0%
Cc1ccc(C2CC(=O)NC(SCC(N)=O)=C2C#N)s1 (configuration not stated)	1.5%	-5.6	8.5%	-15.2%	5.3%	0.1%
CN(Cc1ccccc1)C(=O)c1[nH]cnc1C(=O)Nc1ccccc1F	17.7%	1.8	16.7%	-5.6%	/	-7.5%
CCOc1ccc(N2CC(O)Cn3c2nc2c3c(=O)n(CCCc3ccccc3)c(=O)n2C)cc1 (configuration not stated)	-21.8%	-11.6	-25.6%	?	-0.6%	?
CCOc1ccc(NC(=O)CC2C(=O)N(c3ccccc3)C(=O)N2Cc2ccccn2)cc1 (configuration not stated)	6.5%	9.9	-4.8%	-22.2%	/	-27.3%
NC(=O)NCCC1=CCCCC1	5.7%	-8.5	-2.4%	-7.8%	-3.9%	-12.8%
COC(=O)C1=C(C)NC(=O)NC1c1ccc(-c2ccc(Cl)cc2)o1 (configuration not stated)	-3.4%	0.5	-25.4%	-28.0%	-10.7%	?
CCN(CC)CCCNC(=O)c1ccc2c3n(nc2c1)-c1ccc(Cl)cc1CO3	-13.5%	-60.5*	-29.0%	?	?	16.4µM*
CCc1nn(CC(=O)NC(C)c2ccccc2)c(=O)c2cc3sccc3n12 (configuration not stated)	/	/	/	-8.0%	/	-19.4%
Cc1cccc(C)c1Nc1nnc(SCC(=O)c2ccc(Br)s2)s1	-7.2%	0.0	-9.8%	?	9.7%	16.4µM*
CC1=C(C(=O)Nc2ccccc2)C(c2cccs2)n2nc(SCc3ccccc3)nc2N1 (configuration not stated)	/	/	/	-19.2%	/	?
O=C(NCc1cccnc1)C(=O)NCC1OCCCN1S(=O)(=O)c1cc(F)ccc1F (configuration not stated)	7.6%	13.9	8.4%	-3.6%	/	1.7%
SMILES	HT1080-NT tox	IL1B secr inh	HT1080 IDH1KD tx	TDP1 cell CPT	uPA generation	DT40 TDP1 no CPT
Cc1ccc(-n2cc(-c3ccccc3)c3c(N4CCC(C)CC4)ncnc32)cc1Cl	/	/	/	1.2%	/	-11.6%
CC(=O)c1ccc2c(c1)N(CCCN1CCC(CCO)CC1)c1ccccc1S2	/	0.0	/	11.4µM*!	?	?
CC(C)(CO)[C@@H](O)C(=O)NCCCO	/	/	/	-17.5%	/	5.3%
Cc1cccc(NC(=O)C2CCCN(S(=O)(=O)c3cnc[nH]3)C2)c1C (configuration not stated)	/	/	/	-24.4%	/	0.7%
O[C@@H]([C@H](O)[C@H](O)CBr)[C@H](O)CBr	21.6%	28.8	10.2%	18.4µM*!	5.6%	11.6µM*!
Cc1nc(Nc2ccc(S(=O)(=O)N3CCCCC3C)cc2)c2nnn(Cc3ccccc3)c2n1 (configuration not stated)	-0.7%	-8.0	20.7%	?	-0.1%	23.1µM*
COc1cc(NC(=O)c2ccc(C)cc2)c(OC)cc1NC(=O)CN1CCOCC1	6.7%	-19.0	12.8%	?	1.6%	16.4µM*
COc1ccc(C)cc1NC(=O)Cn1c(=O)oc2cc(S(=O)(=O)NCc3ccccc3)ccc21	/	/	/	16.4µM*	/	14.6µM*
CC(C)C[C@@H]1CN=C(N)N1C[C@@H]1CCCN1C[C@@H](C(C)C)N1C[C@@H](Cc2ccccc2)N(CCCC2CCCC2)C1=N	5.8%	?	0.0%	?	8.8%	?
COCc1cc(C)nc(SCC[N+](C)(C)CC(=O)c2ccccc2)c1C#N	9.1%	-0.4	1.7%	-1.5%	0.4%	-5.0%
CC1=CC(C)(C)N(S(=O)(=O)c2ccc(C)cc2)c2ccccc21	6.31µM*	33.6	?	11.6µM*	?	18.4µM*
COc1ccccc1NC(=O)C1=C(C)Nc2nnnn2C1c1cccc(C)c1 (configuration not stated)	-1.8%	-0.7	-3.7%	?	-4.8%	?
Cc1ccccc1NC(=O)c1ccc(F)c(S(=O)(=O)N2CCc3ccccc3C2)c1	/	/	/	-4.0%	/	?
CCCC(=O)NCC(c1ccc2c(c1)OCO2)N1CCOCC1 (configuration not stated)	/	/	/	1.3%	/	0.0%
CCc1ccccc1NC(=O)C(C)n1nc(-c2ccc(C)c(C)c2)ccc1=O (configuration not stated)	/	/	/	23.1µM*	/	?
CC1(C(=O)Nc2ccccc2Cc2ccccc2)CCN1CCc1ccccc1 (configuration not stated)	?	8.5	?	?	/	?
Cc1ccc(NC(=O)C(c2ccccc2)c2ccccc2)c(O)c1	-24.1%	-56.0*	-24.6%	1.2%	-0.9%	7.5%
